Screening data deposited in PubChem BioAssay by National Center for Advancing Translational Sciences (NCATS).
Sm TGR block: S. mansoni TGR enzyme inhibition. Q962Y6. purified TGR, DTNB reduction, TNB absorbance 405 nm. Potency, µM (top dose mostly 114 µM), for the others: top-dose activity change, negative = inhibition, actives largely listed as inhibitors. actives 3% (n = 360,000); also: % is scaled to controls: 0 for no effect and ±100 for the full control effect; nearly all actives have a fitted effect of over 60% in size
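TGR 20 nM + NADPH 100 uM (dispensed conc.), cpd preinc 15 min RT; start with NADPH (500 uM addition) then DTNB (15 mM addition). Kinetic TNB absorbance, 405 nm filter. Four-parameter Hill fit across titration.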
AmpC inh no detg: blocks E. coli AmpC beta-lactamase in detergent-free assay; Potency, µM (titrated, usually from 57.1 µM), for the others: top-dose activity change, negative = inhibition, actives largely listed as inhibitors; AmpC nitrocefin hydrolysis, absorbance 480 nm, 0.0001% Triton; P00811; actives 0.52% (n = 330,000);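 also: plate controls were no compound for no effect and no enzyme for full effect; nearly all actives have a fitted effect of over 20% in size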
Target sequence (P00811 whole entry, looked up): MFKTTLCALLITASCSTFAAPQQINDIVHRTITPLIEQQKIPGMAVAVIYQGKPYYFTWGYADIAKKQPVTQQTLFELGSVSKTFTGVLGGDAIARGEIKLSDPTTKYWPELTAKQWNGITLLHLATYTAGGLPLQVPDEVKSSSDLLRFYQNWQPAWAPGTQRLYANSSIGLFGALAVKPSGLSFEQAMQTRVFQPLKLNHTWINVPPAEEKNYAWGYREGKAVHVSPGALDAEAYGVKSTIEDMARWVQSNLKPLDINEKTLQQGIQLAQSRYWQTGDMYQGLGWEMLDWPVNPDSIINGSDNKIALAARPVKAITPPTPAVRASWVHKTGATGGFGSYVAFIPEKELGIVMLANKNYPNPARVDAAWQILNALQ
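20 mM phosphate pH 7.0 + 0.01% (detergent screen) or 0.0001% Triton X-100; 5.3 nM AmpC reagent; cpd preinc 15 min RT; nitrocefin (800 uM stock) to start; A480 q20 s × 4 min; Activity was normalised to no-enzyme and no-compound control wells.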
Tb PYK inh: T. brucei pyruvate kinase inhibition; Q57TT1; TbPYK enzyme, Kinase-Glo Plus ATP luminescence, 45 min; AID 624173; actives 0.12% (n = 410,000); Potency, µM (top dose mostly 76.8 µM), for inactives: at the top dose activity, negative = inhibition, usual class: inhibitors; also: % is scaled to controls: 0 for no effect and ±100 for the full control effect; nearly all actives have a fitted effect of over 50% in size
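T. brucei PYK with substrate was exposed to pin-transferred compounds across a concentration series, then started with 130 uM ADP (final). After 45 min at room temperature, Kinase-Glo Plus luminescence was read, normalized and curve-fitted.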
SARS PLpro yeast: blocks SARS-CoV papain-like protease in a yeast assay | S. cerevisiae expressing SARS-CoV PLpro, growth rescue | Potency, µM (series often up to 32.9 µM), without a hit: at the top dose activity, positive = growth rescue, hits mostly activators | actives 0.19% (n = 330,000) | AID 485353; calls by dose curve; also: 0% is about no effect; nearly all actives have a fitted effect of over 55% in size
RE007 growth inh: less growth of the S. pombe RE007 Vpr strain; actives 0.21% (n = 360,000); S. pombe RE007 Vpr strain, BacTiter-Glo ATP luminescence, 24 h; Potency, µM (titrated, usually from 92.2 µM), for the others: at the highest dose activity change, negative = less growth, actives largely listed as inhibitors; active = well fitted falling curve with a large enough effect; inconclusive = small, poorly fitted or top-dose-only effect; inactive = no such curve, though single readings can be large or run the other way; also: % is scaled to controls: 0 for no effect and ±100 for the full control effect; nearly all actives have a fitted effect of over 50% in size
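Fission yeast strain RE007, carrying one chromosomally integrated HIV-1 vpr copy, was seeded at OD 0.01 in PMG+AL medium with 23 nL pinned compound. After 24 h at 30 °C and 99% humidity, viability was read by BacTiter-Glo luminescence.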
AmpC inh detg: AmpC beta-lactamase inhibition with detergent present. P00811. AmpC hydrolysis of nitrocefin, absorbance 480 nm, 0.01% Triton. Potency, µM (top dose mostly 114 µM), for inactives: at the top dose activity change, negative = inhibition, hits mostly inhibitors. actives 0.041% (n = 370,000). AID 485294;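 also: 0% = no-compound wells and -100% = no-enzyme wells; nearly all actives have a fitted effect of over 25% in size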
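20 mM phosphate pH 7.0 + 0.01% (detergent screen) or 0.0001% Triton X-100; 5.3 nM AmpC reagent; cpd preinc 15 min RT; nitrocefin (800 uM stock) to start; A480 q20 s × 4 min; Activity was normalised to no-enzyme and no-compound control wells.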
* hit, by the source's call; ? = inconclusive; / = not tested or not shown; ! = not confirmed by another sample; [ ] = dose if it differs, or a comment. The list is not random: actives were taken first. Their share in the collection is about 3.3%. Unless noted, calls follow the shape of the dose curve; as a rule, active = well fitted curve in the direction sought with a large enough effect; inconclusive = small, poorly fitted or top-dose-only effect, or another doubt; inactive = no such curve, though single readings can be large; an effect the other way counts as inactive or inconclusive. Potency is read from the fitted curve at half-maximal effect.

SMILES	Sm TGR block	AmpC inh no detg	Tb PYK inh	SARS PLpro yeast	RE007 growth inh	AmpC inh detg
COc1ccc(-n2nnnc2C2CCN(S(=O)(=O)c3ccc(NC(C)=O)cc3)CC2)cc1	5%	/	1%	/	/	18%
COc1ccc(S(=O)(=O)CC(=O)c2cc3cc(Br)ccc3oc2=O)cc1	-35%	28µM*	-12%	-6%	1%	2%
O=C(c1ccc([N+](=O)[O-])o1)N1CCc2ccccc2C1	0%	-7%	2%	-20%	?	-2%
Cc1cc2nc(-c3ccc[nH]c3=O)[nH]c2cc1C	5%	-12%	?	-10%	7.1µM*	0%
CC(C)C(NS(=O)(=O)c1cccc2cccnc12)C(=O)Nc1ccc(OC(F)(F)F)cc1 (stereo not given)	4%	/	-3%	/	/	20%
O=C(Nc1ccc(Br)cc1)C1CCCN(S(=O)(=O)c2ccc(Br)s2)C1 (stereo not given)	3%	/	1%	/	/	-8%
COc1ccccc1/C=N/NC(=O)c1cccc(OC(F)(F)C(F)F)c1	-1%	-33%	0%	-10%	-9%	-8%
Cc1ccccc1NC(=S)NC(=O)c1cncc(Br)c1	13µM*	-18%	10%	11%	-22%	1%
Cc1cccc(N2CCN(C(=O)c3ccc(CS(=O)Cc4cccc(Cl)c4)o3)CC2)c1C (stereo not given)	40µM*	143%	-1%	-5%	-9%	-11%
CN(Cc1ccco1)S(=O)(=O)c1nnc(NC(=O)c2ccccc2Cl)s1	11µM*!	-47%	-7%	2%	-1%	-2%
Cc1ccc(-n2nc3c(c2NC(=O)c2ccc(Br)o2)CSC3)c(C)c1	?	-27%	0%	-5%	11%	-2%
Cn1cc(S(=O)(=O)N2CCCCCC2)cc1C(=O)Nc1ccccc1F	-2%	/	-2%	/	/	5%
CCc1nnc(NS(=O)(=O)c2ccc(NC(=S)NC(=O)c3ccc(OC)c(OC)c3)cc2)s1	40µM*	-19%	-4%	13%	-9%	0%
Cc1c(NC(=O)c2ccc(OC(C)C)cc2)cccc1-c1nc2ncccc2o1	0%	/	0%	/	/	3%
COc1ccc(-c2cc(C)no2)cc1S(=O)(=O)NCc1ccco1	32µM*	/	8%[15.4 µM]	/	/	-7%
CCOc1ccccc1NC(=S)NC(=O)C1CCCCC1	8.9µM*	-29%	-3%	-12%	-26%	5%
CN(C(=O)c1ccncc1)C1CCCN(Cc2ccccc2F)C1 (stereo not given)	-11%	63%	-3%	-7%	-3%	0%
c1ccc(OCc2noc(CN3CC[C@@H]4CCCC[C@H]4C3)n2)cc1	6%[57.1 µM]	48%	4%	-3%	-21%	-4%
Cc1ccccc1S(=O)(=O)NC1OC(=O)C(Cl)=C1Cl (stereo not given)	3.2µM*	-33%	-10%	-2%	-29%	0%
C=CCC1(O)CCC2C3CCC4=CC(=O)CCC4=C3C=CC21C (stereo not given)	/	/	-16%	/	/	/
Cc1ccc(C)n1-c1ccc(C(=O)NCC2CCCO2)cc1 (stereo not given)	40µM*	7%	-12%	-5%	1%	-11%
Cc1ccc(CNC(=O)CCCn2c(=O)[nH]c3ccc(Br)cc3c2=O)cc1	3%	/	4%	/	/	8%
O=C(O)c1ccc(N=Cc2c(O)ccc3ccccc23)cc1	?	-25%	-4%	12%	-15%	-10%
CC1(C)CC(=O)C(C=NCCN2CCN(C(=O)Cc3ccccc3)CC2)=C(O)C1	5%[11.4 µM]	32%	-1%	3%	4%	-18%
C=CCSc1nc(O)c(C2OC(=O)c3c2ccc(OC)c3OC)c(=O)n1-c1ccccc1 (stereo not given)	4µM*	-38%	1%	-1%	-8%	-2%
SMILES	Sm TGR block	AmpC inh no detg	Tb PYK inh	SARS PLpro yeast	RE007 growth inh	AmpC inh detg
Cn1c(N)c(C(C[N+](=O)[O-])c2ccccc2Cl)c(=O)n(C)c1=O (stereo not given)	/	/	2%	/	40µM*	/
CCn1c(CNC(=O)Cc2ccc(OC)cc2)nnc1SCCOc1ccccc1	-23%	58%	10%	0%	1%	?
O=C(O)CCCNc1cc(N2CCC3(CC2)OCCO3)c2noc3c2c1C(=O)c1ccccc1-3	8.9µM*	140%	/	-3%	/	-14%
COc1ccc(N2CCN(CCCNC(=O)c3ccc(CS(=O)(=O)c4ccc(OC)cc4)o3)CC2)cc1	-6%	104%	-5%	-3%	16%	-4%
Cc1ccc(N=c2ssnc2Cl)cc1	?	-53%	28µM*	-45%	-92%	-22%
CN(C)/C=C1/Sc2ccccc2C1=O	7%	-20%	3%	-12%	-3%	?
Cc1[nH]c2ccc(-c3n[nH]c(=S)n3-c3ccccc3)cc2c1C	-8%	-47%	?	0%	6%	-7%
COC(=O)/C(C#N)=C/c1ccc(C)o1	9%	-16%	3%	1%	6%	1%
Cc1cccc(NC(=O)NNC(=O)c2cc3ccccc3cc2O)c1C	2%	?	2%	6%	18%	1%
Cc1cc(C(C)(C)C)oc1C(=O)N(CC(=O)NC1CCCC1)Cc1ccccc1Cl	-2%	5.6µM*	-1%	-16%	5%	6%
Cc1ccc(S(=O)(=O)c2nnn3c2nc(NCc2ccc4c(c2)OCO4)c2sccc23)cc1	9%	/	-2%	/	/	7%
CCc1[nH]c(=S)c(C#N)c(-c2ccccc2)c1C(=O)OC	-4%	16µM*	?	?	18%	-4%
COc1ccc(S(=O)(=O)CC(=O)c2cc(C)c(O)c(C)c2)cc1	28µM*	-51%	-4%	2%	/	-5%
COC(=O)N1C(=O)[C@](c2ccccc2)(C2CCCC2)N1C(=O)OC	20µM*	33%	-13%	0%	-9%	8%
Cc1ccc(CNC(=O)C2CCCN(S(=O)(=O)c3ccc4c(ccn4C)c3)C2)cc1 (stereo not given)	3%	/	3%	/	/	-9%
Cc1ccc(N/C(C(Cl)=C(Cl)Cl)=C(/Cl)[N+](=O)[O-])c(C)c1	7.9µM*	-34%	4%	-71%	0%	-17%
CCc1cc2ccc(C)cc2nc1SCC(=O)N1CCN(C(=O)c2ccco2)CC1	40µM*	96%	-4%	-2%	-3%	-11%
